Data from paper PMC4336329 (PLoS ONE, 2015).
The whole screen tested about 310,000 compounds, of which about 14,000 (4.5%) showed an effect of 50% or more. Effects have a minus sign here. The full list was thinned out, with strong results kept by preference.

What follows are compounds tested against human ether-à-go-go-related gene (hERG) potassium channel (human, UniProt Q12809) (assay: primary screen, population patch clamp on CHO cells stably expressing hERG; higher = less effect of the substance).
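Further: peak tail current of the secondary pulse compared with the same well before compound.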

Sequence of human ether-à-go-go-related gene (hERG) potassium channel (Q12809 whole entry, looked up): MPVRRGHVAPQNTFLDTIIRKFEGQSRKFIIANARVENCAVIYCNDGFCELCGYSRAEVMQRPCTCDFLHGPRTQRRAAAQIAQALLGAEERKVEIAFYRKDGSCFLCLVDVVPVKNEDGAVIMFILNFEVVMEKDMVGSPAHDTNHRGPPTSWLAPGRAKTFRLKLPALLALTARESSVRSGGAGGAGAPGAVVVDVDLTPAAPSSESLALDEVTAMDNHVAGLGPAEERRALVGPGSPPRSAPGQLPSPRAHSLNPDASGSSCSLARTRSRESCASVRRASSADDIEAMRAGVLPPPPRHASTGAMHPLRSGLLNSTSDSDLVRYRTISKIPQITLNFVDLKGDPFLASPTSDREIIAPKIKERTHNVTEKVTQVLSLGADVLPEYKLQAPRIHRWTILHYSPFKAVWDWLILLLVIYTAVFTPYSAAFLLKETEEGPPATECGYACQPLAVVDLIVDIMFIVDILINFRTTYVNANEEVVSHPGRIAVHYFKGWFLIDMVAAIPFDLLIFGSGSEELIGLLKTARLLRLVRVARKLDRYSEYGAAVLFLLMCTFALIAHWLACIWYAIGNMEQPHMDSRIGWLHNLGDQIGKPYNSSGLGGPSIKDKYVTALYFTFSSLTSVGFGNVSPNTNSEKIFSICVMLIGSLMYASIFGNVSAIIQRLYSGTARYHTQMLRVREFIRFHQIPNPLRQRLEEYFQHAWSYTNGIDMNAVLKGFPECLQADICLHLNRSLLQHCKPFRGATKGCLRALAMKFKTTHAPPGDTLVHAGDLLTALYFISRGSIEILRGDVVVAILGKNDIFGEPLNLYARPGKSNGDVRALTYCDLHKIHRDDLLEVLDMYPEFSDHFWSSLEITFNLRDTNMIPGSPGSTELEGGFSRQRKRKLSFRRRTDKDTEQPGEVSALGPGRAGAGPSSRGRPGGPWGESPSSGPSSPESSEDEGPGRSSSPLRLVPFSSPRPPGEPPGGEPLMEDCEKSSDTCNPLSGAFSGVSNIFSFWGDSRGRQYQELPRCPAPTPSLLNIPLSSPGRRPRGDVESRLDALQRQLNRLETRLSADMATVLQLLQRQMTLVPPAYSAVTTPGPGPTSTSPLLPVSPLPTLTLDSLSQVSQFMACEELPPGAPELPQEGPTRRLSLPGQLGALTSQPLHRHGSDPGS

SMILES	hERG current change (%, negative = inhibition) at 10uM [%]
CC(Nc1nc(N2CCN(CCO)CC2)nc2ccccc12)c1ccccc1 (stereo not drawn)	-60.9
CCOc1cc(CN2CCCC(CNC(=O)c3ccc(F)cc3)C2)ccc1OC (stereo not drawn)	-66.2
O=C(CCC(=O)N1CCN(S(=O)(=O)c2ccccc2)CC1)NC1CCCc2ccccc21 (stereo not drawn)	-13.5
CC(=O)Nc1ccc(NC(=O)CSc2nnc(-c3ccco3)n2Cc2ccco2)cc1	-1.79
CC(C)CCN(C(=O)Nc1ccc(Cl)cc1)C1CCN(C(C)C)CC1	-72.1
COC(=O)c1ccc(N2CCOCC2)c(NC(=O)c2ccc(Br)o2)c1	7.34
COc1cccc(CNCc2ccc3c(c2)OCO3)c1.O=C(O)C(=O)O	13.7
CCCc1cc(=O)oc2cc(OCC(=O)N3CCN(C(=O)C4COc5ccccc5O4)CC3)ccc12 (stereo not drawn)	-65.9
O=C(CSc1cccc[n+]1[O-])Nc1cccc(S(=O)(=O)NC2=NCCCCC2)c1	54.8
Cc1nc2ncccn2c1-c1csc(Nc2ccccc2)n1	-54.7
CC(=O)c1ccc(N2CCN(C(=O)c3nn(Cc4ccccc4)c(=O)c4ccccc34)CC2)cc1	-75.1
COc1ccc(S(=O)(=O)N2CCC(NC(=O)c3ccccc3)CC2)cc1	17.8
Cc1cccc(N2CCN(C(=O)COc3ccc4c(C)cc(=O)oc4c3C)CC2)c1C	13.6
Cc1ccccc1S(=O)(=O)Cc1ccc(C(=O)NCCN2CCCCC2C)o1 (stereo not drawn)	-39.3
CN(C)c1ccc(C=NCCc2ccc(S(N)(=O)=O)cc2)cc1	6.19
O=C(CCCC(=O)c1ccc(F)cc1)c1ccc(F)cc1	-25.8
O=C(Nc1ccccc1)c1ccco1	15
O=[N+]([O-])c1ccc(N2CCN(CCOc3nonc3-c3ccccc3)CC2)c(Cl)c1	-4.17
Clc1ccc(CN=C2Nc3ccccc3CS2)cc1	14.9
CCOc1ccc(N(CC)S(=O)(=O)c2ccc3c(c2)oc(=O)n3C)cc1	-5.43
COc1ccccc1Nc1nnc(SCc2cc(=O)n3ccsc3n2)s1	-8.42

SMILES	hERG current change (%, negative = inhibition) at 10uM [%]
CC(Nc1nc(-c2ccccc2O)nc2ccccc12)c1ccccc1 (stereo not drawn)	5.73
CCCn1c(C)cs/c1=N\C(=S)Nc1ccccc1	12.8
CCC1(c2ccccc2)NC(=O)N(CC(=O)Nc2ccc(Cl)c(S(=O)(=O)N3CCCCC3)c2)C1=O (stereo not drawn)	12.4
CCCn1c(=NC(=O)c2ccco2)c(C(=O)OCC)cc2c(=O)n3ccccc3nc21	-66.7
CCN1C(=O)/C(=C/c2cccs2)N(C)C1=S	-7.99
CCC(C)NC(=O)C1CCN(S(=O)(=O)c2ccc(-n3cnnn3)cc2)CC1 (stereo not drawn)	3.26
Cc1c(NN=C(C#N)C#N)c(=O)n(-c2ccccc2)n1C	13.5
O=C(CSc1oc(-c2ccco2)nc1S(=O)(=O)c1ccc(Cl)cc1)NCC1CCCO1 (stereo not drawn)	-41.3
O=C(CN1CCN(Cc2ccc3c(c2)OCO3)CC1)N1CCc2[nH]c3ccc(F)cc3c2C1	-62.8
CCn1c(SCc2ccccc2)nnc1C1CCCCC1	-11.2
Cc1c(C(c2cccc([N+](=O)[O-])c2O)c2c(C)n(C)n(-c3ccccc3)c2=O)c(=O)n(-c2ccccc2)n1C	-2.28
O=C(Nc1ccc(Cl)c(C(F)(F)F)c1)N1CCCC(O)C1 (stereo not drawn)	10.9
CCOC(=O)c1cnc2c(ccc3ccccc32)c1NCCO	-26.4
NC(=O)CC(NC(=O)c1ccccc1)c1ccc(N2CCN(c3ccccc3)CC2)c([N+](=O)[O-])c1 (stereo not drawn)	1.33
Cc1ccc(C)c(N2CCN(S(=O)(=O)c3ccc4c(c3)OCCO4)CC2)c1	3.7
CCCCCCn1c(CN2CCCCC2C)nc2c1c(=O)n(C)c(=O)n2C (stereo not drawn)	-60.5
COc1ccc([N+](=O)[O-])cc1N/C(=N/S(=O)(=O)c1ccccc1)c1ccccc1	-57.8
Cc1ccc(NC(=O)Cn2c(=O)cnc3ccccc32)cc1S(=O)(=O)N1CCOCC1	-30.4
COC(=O)c1ccc(NC(=S)N2CCC(C(N)=O)CC2)cc1	12.2
COc1cc(CN2CCC(n3nccc3NC(=O)c3ccc4c(c3)OCO4)CC2)ccc1O	-6.7
CC(=O)C1=C(C)NC(SCC(N)=O)=C(C#N)C1C (stereo not drawn)	8.65
